The results in this text go back to PubChem BioAssay (NCATS).

Records with an inconclusive call do not appear. Unmarked numbers belong to inactive results. Active and inactive are the calls of the source. The call rests on the fitted dose curve; in most records, active means well fitted curve in the direction sought with a large enough effect; inconclusive means small, poorly fitted or top-dose-only effect, or another doubt; inactive means no such curve, though single readings can be large; an effect the other way counts as inactive or inconclusive.

For assay [1], the target named is Rap guanine nucleotide exchange factor 3 (Homo sapiens) (UniProt O95398). In words: Confirmatory qHTS for antagonist of cAMP-regulated guanine nucleotide exchange factor 3 (EPAC1) (AID 1645880). Further: nearly all actives have a fitted effect of over 55% in size. Further: potency means the concentration at half of the fitted maximal effect. The procedure, abridged:
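Nucleotide exchange uses 100 nM EPAC1, 250 nM RAP1B-BODIPY-GDP and 50 uM GDP, with compounds in a concentration-titration series. After 5 min at room temperature, fluorescence (480 nm ex/540 nm em) is read every 5 min for 30 min. Data are normalized to control ATA and DMSO.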
A general note: Quantitative high-throughput screening tests each substance at several concentrations.

Assay [2] shares this target. In words: Confirmatory qHTS for agonist of cAMP-regulated guanine nucleotide exchange factor 3 (EPAC1) (AID 1645881).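 Further: EPAC1 catalysed release of BODIPY-GDP from Rap1B seen as fluorescence loss; 100% = effect of cAMP agonist control; nearly all actives have a fitted effect of over 75% in size.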
In assay [3] the target is Rap guanine nucleotide exchange factor 4 (Homo sapiens) (UniProt Q8WZA2). In words: Confirmatory qHTS for agonist of cAMP-regulated guanine nucleotide exchange factor 4 (EPAC2) (AID 1645884).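 Further: nucleotide exchange releases bodipy-GDP from Rap1 and this lowers its fluorescence; on the % scale 0 is the no-effect control and ±100 the full control effect; nearly all actives have a fitted effect of over 65% in size.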
Assay [4] has the same target. In words: Confirmatory qHTS for antagonist of cAMP-regulated guanine nucleotide exchange factor 4 (EPAC2) (AID 1645885). Further: nearly all actives have a fitted effect of over 25% in size. Further: potency means the concentration at half of the fitted maximal effect.
The target in assay [5] is Rap guanine nucleotide exchange factor 3 (Homo sapiens) (UniProt O95398). In words: Counterscreen qHTS for antagonist of cAMP-regulated guanine nucleotide exchange factor 3 (EPAC1) (AID 1645888).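 Further: fluorescence loss as bound BODIPY-GDP is released from Rap1B; % of control where 0% means no effect.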 The procedure, abridged:
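Rap1B-BODIPY-GDP 250 nM + GDP 50 uM; cpds 7-pt, final 9.74 nM–152 uM (activator mode) or from 7.32 nM upwards (inhibitor mode); RT; FI 480/540 nm at 5 and 30 min, then ± cAMP, reread.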
(In general: The purpose of a counterscreen is to sort out artefacts and off-target activity.)

Chain of Rap guanine nucleotide exchange factor 3 (Homo sapiens) (O95398 whole entry, looked up): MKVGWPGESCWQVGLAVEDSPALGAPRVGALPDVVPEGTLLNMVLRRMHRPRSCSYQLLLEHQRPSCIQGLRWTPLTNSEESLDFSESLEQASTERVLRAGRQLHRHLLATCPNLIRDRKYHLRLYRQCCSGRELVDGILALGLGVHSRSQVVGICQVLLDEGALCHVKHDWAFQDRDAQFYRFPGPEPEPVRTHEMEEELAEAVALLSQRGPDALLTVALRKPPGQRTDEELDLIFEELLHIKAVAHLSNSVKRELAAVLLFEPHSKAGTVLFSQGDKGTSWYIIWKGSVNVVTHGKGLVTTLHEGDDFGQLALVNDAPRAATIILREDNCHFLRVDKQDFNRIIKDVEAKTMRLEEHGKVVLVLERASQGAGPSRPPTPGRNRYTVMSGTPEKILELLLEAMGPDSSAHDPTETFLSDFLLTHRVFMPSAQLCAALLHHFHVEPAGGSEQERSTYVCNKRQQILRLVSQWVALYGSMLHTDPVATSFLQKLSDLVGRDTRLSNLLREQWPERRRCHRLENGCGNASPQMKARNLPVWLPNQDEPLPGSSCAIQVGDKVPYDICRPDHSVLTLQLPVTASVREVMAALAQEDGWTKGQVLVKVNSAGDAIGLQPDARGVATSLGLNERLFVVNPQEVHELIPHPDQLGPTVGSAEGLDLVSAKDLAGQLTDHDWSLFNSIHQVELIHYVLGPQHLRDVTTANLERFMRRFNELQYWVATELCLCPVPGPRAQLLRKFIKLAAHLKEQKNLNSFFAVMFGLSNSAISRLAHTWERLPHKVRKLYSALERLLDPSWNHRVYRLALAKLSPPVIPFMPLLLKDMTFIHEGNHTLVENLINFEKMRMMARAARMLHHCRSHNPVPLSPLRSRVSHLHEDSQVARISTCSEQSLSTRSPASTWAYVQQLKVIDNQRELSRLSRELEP
Chain of Rap guanine nucleotide exchange factor 4 (Homo sapiens) (Q8WZA2 whole entry, looked up): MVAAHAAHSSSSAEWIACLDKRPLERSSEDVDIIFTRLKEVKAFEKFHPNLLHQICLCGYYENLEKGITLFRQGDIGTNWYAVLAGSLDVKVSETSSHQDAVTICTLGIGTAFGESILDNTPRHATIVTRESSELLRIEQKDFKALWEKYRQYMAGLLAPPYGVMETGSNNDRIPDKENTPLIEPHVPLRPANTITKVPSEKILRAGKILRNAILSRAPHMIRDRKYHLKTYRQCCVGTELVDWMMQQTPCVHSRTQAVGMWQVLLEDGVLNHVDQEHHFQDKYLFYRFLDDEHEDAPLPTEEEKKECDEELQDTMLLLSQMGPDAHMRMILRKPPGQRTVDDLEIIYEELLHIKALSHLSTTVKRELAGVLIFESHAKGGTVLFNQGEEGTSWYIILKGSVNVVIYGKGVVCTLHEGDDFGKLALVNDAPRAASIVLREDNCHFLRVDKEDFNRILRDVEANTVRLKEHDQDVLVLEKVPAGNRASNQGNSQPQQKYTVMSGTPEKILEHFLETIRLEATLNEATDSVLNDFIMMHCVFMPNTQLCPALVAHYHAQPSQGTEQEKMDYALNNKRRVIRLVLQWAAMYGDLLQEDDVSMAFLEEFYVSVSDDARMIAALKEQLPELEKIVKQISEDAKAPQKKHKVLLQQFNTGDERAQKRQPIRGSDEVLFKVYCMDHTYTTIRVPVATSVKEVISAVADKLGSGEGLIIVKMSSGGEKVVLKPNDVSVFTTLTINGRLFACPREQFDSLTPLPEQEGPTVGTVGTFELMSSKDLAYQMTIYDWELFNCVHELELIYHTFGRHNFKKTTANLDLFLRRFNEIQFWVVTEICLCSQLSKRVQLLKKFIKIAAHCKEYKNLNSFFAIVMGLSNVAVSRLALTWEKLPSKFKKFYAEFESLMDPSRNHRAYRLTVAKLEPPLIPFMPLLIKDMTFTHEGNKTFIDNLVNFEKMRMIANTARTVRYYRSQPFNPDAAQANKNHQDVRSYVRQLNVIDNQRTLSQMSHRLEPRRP

On to `CCN(CCn1cccn1)Cc1c(C(=O)N2CCCCCCC2)nc2ccc(Cl)cn12`, for which the Potency entry in assay [1], in assay [2], in assay [3] and in assay [4] was “inactive” each time.
For `COc1cccc(-c2nc3cc(SC)ccc3cc2CN(C(=O)c2csc(C)n2)C2CC2)c1`, the Potency result in assay [1], in assay [2] and in assay [3] was “inactive” in each case. In assay [4], the Potency is 11.1 µM (active).
As to `CC/C(=C/c1ccccc1OC)c1cc(-c2ccccc2)cc2oc3ccccc3c12`, the Potency entry in assay [1], in assay [2], in assay [3] and in assay [4] was “inactive” in each case.
On to `CN(C)c1ccc(/C=C/C=C/c2ccnc3ccccc23)cc1`, for which the Potency result in assay [1], in assay [2], in assay [3] and in assay [4] was “inactive” each time.
As to `COc1cc(CCN(C(=O)c2cccc(S(C)(=O)=O)c2)C(CCc2ccccc2)c2nc3ccccc3[nH]2)cc(OC)c1` (configuration not stated), the Potency entry in assay [1], in assay [2], in assay [3] and in assay [4] was “inactive” in each case.
On to `CCCCN(Cc1ccc(C(=O)N[C@H](C(=O)O)C(C)C)cc1)C(=O)C(c1ccccc1)c1ccccc1`, for which the Potency result in assay [1], in assay [2] and in assay [4] was “inactive” in each case. Also, the activation in assay [3] was 8.93% [at 17.1 µM, percent relative to cAMP agonist control].
As to `CC[C@H]1c2[nH]c3ccc(C(C)C)cc3c2[C@@H]2CCN3C(=O)CCC[C@H]1[C@H]23`, the Potency result in assay [1], in assay [2], in assay [3] and in assay [4] was “inactive” throughout.
`CC(c1ccc(N(C)C)cc1)c1ccnc2ccccc12` (configuration not stated): the Potency result in assay [1], in assay [2], in assay [3] and in assay [4] was “inactive” in each case.
Consider `COC(=O)C(Cc1ccc(O)cc1)NC(=O)CCc1nc2ccccc2s1` (configuration not stated), for which the Potency result in assay [1], in assay [2], in assay [3] and in assay [4] was “inactive” each time.
For `CCCCN(C(=O)CSc1n[nH]c(-c2ccc(C)cc2)n1)c1c(N)n(CCCC)c(=O)[nH]c1=O`, the Potency result in assay [1], in assay [2], in assay [3] and in assay [4] was “inactive” in each case.
On to `CCOC(=O)N1CCC(N2CCOc3ccc(CN4CCC(O)(c5cccnc5)CC4)cc3C2)CC1`, for which the Potency entry in assay [1], in assay [2], in assay [3] and in assay [4] was “inactive” in each case.
As to `COc1ccc(C(C[N+](=O)[O-])c2c(C)cc3ccccn23)c(OC)c1` (configuration not stated), the Potency result in assay [1], in assay [2] and in assay [4] was “inactive” each time. Moreover, in assay [3], the activation was 7.09% [at 17.1 µM, percent relative to cAMP agonist control].
`COc1ccccc1NC(=O)Nc1nc(CC(=O)Nc2ccc(N(C)C)cc2)cs1`: the Potency result in assay [1], in assay [2] and in assay [4] was “inactive” throughout. For the same compound, the activation in assay [3] was 15.9% [at 17.1 µM, percent relative to cAMP agonist control].
Regarding `O=C(O)c1cc(-c2ccc(-c3c(-c4ccc5c(c4)OCO5)noc3-c3ccsc3)cc2)nc2ccccc12`, the figures for the Potency in assay [1] and in assay [4] were 75.7 µM (active) and 37.9 µM (active), respectively. The Potency result in assay [2] and in assay [3] was “inactive” throughout.
Take `Cc1nc(C)n(CC(=O)NCC2Cc3cc(-c4cccc(OC(F)(F)F)c4)ccc3O2)n1` (configuration not stated): the Potency entry in assay [1], in assay [2] and in assay [3] was “inactive” throughout. In assay [4], the Potency was 44.1 µM (active).
Turning to `CCCCN(C(=O)c1cccc2c(=O)c(C)c(-c3ccccc3)oc12)c1ccccc1`, the Potency entry in assay [1], in assay [2] and in assay [4] was “inactive” throughout. Besides, the activation in assay [3] was 8.49% [at 17.1 µM, percent relative to cAMP agonist control].
In the case of `O=C(NCc1ccc(F)cc1)c1ccc2c(=O)n3c(nc2c1)CCCCC3`, the Potency result in assay [1], in assay [2], in assay [3] and in assay [4] was “inactive” each time.
With `CC(C)N(C(=O)Nc1ccc2nsnc2c1)C(C)C`, in assay [1], the Potency was 22.4 µM (active). The Potency entry in assay [2] and in assay [4] was “inactive” in each case. Moreover, the activation in assay [3] is 2.55% [at 17.1 µM, percent relative to cAMP agonist control].
As for `COc1ccc(NC(=O)Cn2c(SCc3cc(C)ccc3C)nc3ccncc32)c(OC)c1OC`, the Potency entry in assay [1], in assay [2] and in assay [3] was “inactive” in each case. In addition, the outcome in assay [4] is “inactive [at 12.7 µM]”.
Take `CC(=O)NC(c1ccc2ccccc2c1)c1ccc2cccnc2c1O` (configuration not stated): the Potency entry in assay [1], in assay [2] and in assay [3] was “inactive” each time. For the same compound, the Potency in assay [4] was 10.7 µM (active).
For the compound `Cc1ccc(S(=O)(=O)N2[C@@H](c3ccc(C(C)(C)C)cc3)C(C(=O)O)=CC[C@H]2c2ccc(C(C)C)cc2)cc1`, the Potency in assay [1] was 19 µM (active). The Potency entry in assay [2], in assay [3] and in assay [4] was “inactive” throughout.
For `COC(=O)c1cc(CNC(=O)c2ccccn2)cc(NC(=O)c2ccccc2OC)c1`, the Potency entry in assay [1], in assay [2], in assay [3] and in assay [4] was “inactive” in each case.
Take `O=C1C[C@H]2C=CCc3cccc(c32)CN1Cc1ccc(Cl)cc1`: the Potency entry in assay [1], in assay [2] and in assay [3] was “inactive” throughout. Besides, the Potency in assay [4] was 44.1 µM (active).
Consider `COc1cccc(OC)c1NC(=O)c1ccc(-c2cc(Cl)ccc2Cl)o1`, for which the Potency result in assay [1], in assay [2], in assay [3] and in assay [4] was “inactive” throughout.
As to `COc1ccc(-c2[nH]c(-c3ccc(SC)cc3)nc2SCC(=O)Nc2nccs2)cc1`, in assay [1], the Potency is 84.9 µM (active). Further, the Potency entry in assay [2], in assay [3] and in assay [4] was “inactive” in each case.
Turning to `O=C(COC(=O)/C=C/c1cccc(C(F)(F)F)c1)NC(=O)NC1CCCC1`, the Potency entry in assay [1], in assay [2] and in assay [4] was “inactive” each time. For the same compound, the activation in assay [3] was 4.78% [at 17.1 µM, percent relative to cAMP agonist control].
For the compound `CC(=O)Nc1ccc(NC(=O)CCC(=O)OCC(=O)c2ccc(C)c([N+](=O)[O-])c2)cc1`, the Potency result in assay [1], in assay [2], in assay [3], in assay [4] and in assay [5] was “inactive” each time.
As for `N#Cc1cc(NC(=O)c2ccc(Cl)cc2)ccc1Sc1ccccc1`, the Potency result in assay [1], in assay [2], in assay [3] and in assay [4] was “inactive” throughout.
As to `Cc1ccc(S(=O)(=O)N2[C@@H](CO)CO[C@H]2CC(=O)c2ccc(F)cc2)cc1`, the Potency result in assay [1], in assay [2], in assay [3] and in assay [4] was “inactive” throughout.
